Among the data in PubChem BioAssay (NCI) are growth inhibition values, retold here.

About 79,000 compounds went through this panel and 15% of them were active in at least one assay; those are over-represented in the sample as a whole. Values without a mark were called inactive. Activity calls are given as the source filed them. Rule as the data show it: active = growth inhibition above about 70%; inactive = the rest.

Experiment [1] can be described thus: NCI Yeast Anticancer Drug Screen. Data for the rad50 strain (AID 155).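 Also: 0% = growth of vehicle-only cultures of the same strain.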 Conditions: S. cerevisiae rad50 strain growth inhibition; at 50.0 µM; hits give high values. In short, it runs like this:
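Growth of the mutant yeast was measured after compound exposure and referenced to vehicle-treated cultures.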

The nature of experiment [2]: NCI Yeast Anticancer Drug Screen. Data for the mec2-1 strain (AID 157). The conditions noted are these: S. cerevisiae mec2-1 strain, at 50.0 µM, hits give high values. The essentials: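 Growth inhibition is read against vehicle-treated controls after compound exposure of the mec2-1 yeast strain, which is defective in DNA damage repair or cell cycle control.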
Experiment [3] in a line: NCI Yeast Anticancer Drug Screen. Data for the sgs1 mgt1 strain (AID 161).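 Also: 0% = growth of cultures given vehicle only.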 The conditions noted are these: S. cerevisiae sgs1 mgt1 strain, at 50.0 µM, hits give high values. In short, it runs like this:
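Growth of a repair-deficient yeast mutant was monitored after compound treatment and expressed as inhibition relative to vehicle-treated cultures.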

Experiment [4] in a line: NCI Yeast Anticancer Drug Screen. Data for the cln2 rad14 strain (AID 165).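 Also: 0% = growth equal to vehicle treated cultures.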 Conditions: S. cerevisiae cln2 rad14 strain, at 50.0 µM, hits give high values. In short, it runs like this:
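Growth inhibition, relative to vehicle-treated controls, is the read-out. The test organism is a yeast strain with defined genetic alterations, cln2 rad14.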

A short description of experiment [5]: NCI Yeast Anticancer Drug Screen. Data for the bub3 strain (AID 167). Conditions: S. cerevisiae bub3 mutant strain, at 50.0 µM, hits give high values. In short, it runs like this:
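Whole-cell yeast assay. The mutant strain was incubated with compounds, and growth inhibition was determined by comparison with vehicle-treated cells.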

The nature of experiment [6]: NCI Yeast Anticancer Drug Screen. Data for the mlh1 rad18 strain (AID 175). Conditions: S. cerevisiae mlh1 rad18 strain growth inhibition; at 50.0 µM; hits give high values. In short, it runs like this: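 Cells of a genetically altered yeast strain, deficient in DNA damage repair, were treated with compound. Their growth was then compared with that of vehicle-treated cultures to give inhibition.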

For the molecule `O=C(c1ccccc1)c1oc2ccc(Br)cc2c1-c1cnn(-c2ccccc2)c1`, the growth inhibition in experiment [1] was 29.2%; in experiment [2], -9.5%; in experiment [3], 11.9%; in experiment [4], 15.1%; in experiment [5], -3.85%; in experiment [6], 22.1%.
As to `Cc1c(C=O)cc(-c2ccccc2)n1C`, the growth inhibition was -16.2% in experiment [1]; -3.25% in experiment [2]; -4.85% in experiment [3]; -8.45% in experiment [4]; -7.1% in experiment [5]; -1.6% in experiment [6].
With `CC(C)CC(Nc1ccc2ccccc2c1)C(N)=O` (stereo unspecified), the growth inhibition in experiment [1] is -6.9%; in experiment [2], -44.4%; in experiment [3], 10.2%; in experiment [4] it was 8.65%; in experiment [5], 10.8%; in experiment [6], -3.4%.
With `CS(=O)(=O)OC1COC(c2ccccc2)OC1C1OC(c2ccccc2)OCC1OS(C)(=O)=O` (stereo unspecified), the growth inhibition in experiment [1] was -26.7%; in experiment [2], -3.85%; in experiment [3], -31.9%; in experiment [4], -4%; in experiment [5], -0.9%; in experiment [6], -7.25%.
Turning to `CCNCCN(CC)CC`, the growth inhibition in experiment [1] was -12.7%; in experiment [2], -5.75%; in experiment [3], -21.1%; in experiment [4], 6.1%; in experiment [5], 0%; in experiment [6] it was -17.4%.
Regarding `O=C(/C=C/c1ccc(O)c(O)c1)c1ccc(O)cc1O`, the growth inhibition in experiment [1] is -26.5%; in experiment [2] it was -27.9%; in experiment [3], -24.2%; in experiment [4] it was 4.05%; in experiment [5], -40.6%; in experiment [6], -38.9%.
Regarding `O=C(NCCN1CCCCC1)c1ccc(I)cc1`, the growth inhibition is 9.2% in experiment [1]; 0.95% in experiment [2]; 24.8% in experiment [3]; 10.2% in experiment [4]; 22.4% in experiment [5]; 8.6% in experiment [6].
With `O=C1NC(c2ccccc2)(c2ccccc2)C(=O)N1CNc1ccccn1`, the growth inhibition was -0.4% in experiment [1]; -14.8% in experiment [2]; -31.8% in experiment [3]; 8.95% in experiment [4]; -8.3% in experiment [5]; 29.6% in experiment [6].
As to `CC1(C)O[C@@H]2C[C@H]3[C@@H]4C[C@H](F)C5=CC(=O)C=C[C@]5(C)[C@@]4(F)[C@@H](O)C[C@]3(C)[C@]2(C(=O)CO)O1`, the growth inhibition in experiment [1] is -1.8%; in experiment [2] it was -25.6%; in experiment [3], 0.25%; in experiment [4], -4.75%; in experiment [5], -57.8%; in experiment [6], -8.35%.
With `CC1(c2ccccc2)OCC(c2ccccc2)O1` (stereo unspecified), the growth inhibition in experiment [1] was -9.2%; in experiment [2], -23.2%; in experiment [3] it was -7%; in experiment [4], -22%; in experiment [5], 12.7%; in experiment [6], 10.3%.
`CC(C)(C)OC(=O)CNC(=O)C(CSC(c1ccccc1)(c1ccccc1)c1ccccc1)N1C(=O)c2ccccc2C1=O` (stereo unspecified): the growth inhibition in experiment [1] was 45.9%; in experiment [2], 32.5%; in experiment [3] it was 46.2%; in experiment [4] it was 31.9%; in experiment [5], 73.6% (active); in experiment [6], 49.5%.
On to `Cc1nc(N)c2nc(SC(C)C)c(N)nc2n1`, for which the growth inhibition in experiment [1] was 2.85%; in experiment [2], -6.55%; in experiment [3] it was 0.45%; in experiment [4], -31.2%; in experiment [5] it was -20.9%; in experiment [6] it was 17.2%.
Turning to `CCOC(=O)c1[nH]n(-c2ccccc2)c(=O)c1C=NC(=S)c1cccnc1`, the growth inhibition in experiment [1] was -12.3%; in experiment [2], 2.1%; in experiment [3], -29.2%; in experiment [4] it was 20.2%; in experiment [5], -24.9%; in experiment [6] it was -16.5%.
Consider `CCCCn1c(CCC)nc([N+](=O)[O-])c1Sc1ncn[nH]1`, for which the growth inhibition in experiment [1] is -4.15%; in experiment [2], 6.15%; in experiment [3], -28.4%; in experiment [4] it was -1%; in experiment [5], -20.2%; in experiment [6], 8.6%.
In the case of `COc1cccc(CC2C(=O)N=C(NC(C)=O)N2C)c1OC(C)=O` (stereo unspecified), the growth inhibition in experiment [1] is -35%; in experiment [2], -7.4%; in experiment [3] it was -23.6%; in experiment [4], -11.7%; in experiment [5], -5.65%; in experiment [6], -31.2%.
Take `Cc1ccc(C(=N)c2ccccc2Cc2ccccc2)cc1`: the growth inhibition was -14.4% in experiment [1]; -10.7% in experiment [2]; -12.8% in experiment [3]; 2.75% in experiment [4]; 3.9% in experiment [5]; -20.3% in experiment [6].
On to `CCC(C#N)(C(=O)OC)/C(C)=C/C(C)C` (stereo unspecified), for which the growth inhibition in experiment [1] is 7.95%; in experiment [2] it was -13.2%; in experiment [3], -3.45%; in experiment [4], -7.25%; in experiment [5], -26.9%; in experiment [6], -25.1%.
In the case of `CCOC(=O)c1nc2ccccc2nc1Nc1ccc(OC)c(OC)c1`, the growth inhibition was -30.2% in experiment [1]; -31.5% in experiment [2]; -15.9% in experiment [3]; -15.6% in experiment [4]; -16.6% in experiment [5]; -19.3% in experiment [6].
Take `C(/C=C/c1csnn1)=C\c1ccccc1`: the growth inhibition is 8.9% in experiment [1]; 8.85% in experiment [2]; -4.2% in experiment [3]; 15.8% in experiment [4]; 2.35% in experiment [5]; 0.5% in experiment [6].
Turning to `COc1ccccc1CCCO`, the growth inhibition in experiment [1] was -1.8%; in experiment [2], 1.2%; in experiment [3], 1.55%; in experiment [4] it was 11.2%; in experiment [5] it was 10.1%; in experiment [6], -3.1%.
As to `CN1CC2=C(C1)C(N(C(=O)c1ccc(-c3ccccc3)cc1)C(=O)c1ccc(-c3ccccc3)cc1)=NCN2`, the growth inhibition is 11.4% in experiment [1]; 3.25% in experiment [2]; 16.1% in experiment [3]; 10.6% in experiment [4]; 0.6% in experiment [5]; 21.6% in experiment [6].
